Measured values from the supplement of paper PMC4466140.

Molecular target: AgAbp1
Experiment: SPOT peptide array binding signal intensity (averaged, normalized) (arbitrary units (background-subtracted, floor 0; scale differs between SH3 domains)); higher = stronger binding of the SH3 domain to the peptide
How it was run: (§1)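 Spot intensities were captured after detection with anti-GST antibody, an HRP-linked anti-mouse secondary and luminol, and quantified with Genespotter. The probes were GST-fused SH3 domains from four yeast species, produced in E. coli BL21(DE3), purified on glutathione Sepharose and incubated at 10 μg/ml overnight at 4°C on cellulose-bound synthetic 15-mer peptides with cysteines replaced by serines. Binding signal is the normalized, background-subtracted spot intensity averaged over replicates, and its arbitrary units differ between domains.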

Binder	SPOT peptide array binding signal intensity
TSFKGRPKPPKTLKH	590

Molecular target: AgBbc1
Experiment: as above
How it was run: as §1

Binder	SPOT peptide array binding signal intensity
TSFKGRPKPPKTLKH	17.8

Molecular target: AgBem1-D1
Experiment: as above
How it was run: as §1

Binder	SPOT peptide array binding signal intensity
TSFKGRPKPPKTLKH	≤ 0

Molecular target: AgBzz1-D1
Experiment: as above
How it was run: as §1

Binder	SPOT peptide array binding signal intensity
TSFKGRPKPPKTLKH	≤ 0

Molecular target: AgBzz1-D2
Experiment: as above
How it was run: as §1

Binder	SPOT peptide array binding signal intensity
TSFKGRPKPPKTLKH	28

Molecular target: AgCyk3
Experiment: as above
How it was run: as §1

Binder	SPOT peptide array binding signal intensity
TSFKGRPKPPKTLKH	≤ 0

Molecular target: AgFus1
Experiment: as above
How it was run: as §1

Binder	SPOT peptide array binding signal intensity
TSFKGRPKPPKTLKH	3

Molecular target: AgHof1
Experiment: as above
How it was run: as §1

Binder	SPOT peptide array binding signal intensity
TSFKGRPKPPKTLKH	22.5

Molecular target: AgHse1
Experiment: as above
How it was run: as §1

Binder	SPOT peptide array binding signal intensity
TSFKGRPKPPKTLKH	65.5

Molecular target: AgLsb1
Experiment: as above
How it was run: as §1

Binder	SPOT peptide array binding signal intensity
TSFKGRPKPPKTLKH	≤ 0

Molecular target: AgLsb4
Experiment: as above
How it was run: as §1

Binder	SPOT peptide array binding signal intensity
TSFKGRPKPPKTLKH	20

Molecular target: AgMyo5
Experiment: as above
How it was run: as §1

Binder	SPOT peptide array binding signal intensity
TSFKGRPKPPKTLKH	1.5

Molecular target: AgNbp2
Experiment: as above
How it was run: as §1

Binder	SPOT peptide array binding signal intensity
TSFKGRPKPPKTLKH	≤ 0

Molecular target: AgRvs167
Experiment: as above
How it was run: as §1

Binder	SPOT peptide array binding signal intensity
TSFKGRPKPPKTLKH	2

Molecular target: AgSho1
Experiment: as above
How it was run: as §1

Binder	SPOT peptide array binding signal intensity
TSFKGRPKPPKTLKH	≤ 0

Molecular target: AgSla1-D1-D2
Experiment: as above
How it was run: as §1

Binder	SPOT peptide array binding signal intensity
TSFKGRPKPPKTLKH	71

Molecular target: AgSla1-D3
Experiment: as above
How it was run: as §1

Binder	SPOT peptide array binding signal intensity
TSFKGRPKPPKTLKH	5.5

Molecular target: CaAbp1-D1
Experiment: as above
How it was run: as §1

Binder	SPOT peptide array binding signal intensity
TSFKGRPKPPKTLKH	1460

Molecular target: CaAbp1-D2
Experiment: as above
How it was run: as §1

Binder	SPOT peptide array binding signal intensity
TSFKGRPKPPKTLKH	1380

Molecular target: CaBbc1
Experiment: as above
How it was run: as §1

Binder	SPOT peptide array binding signal intensity
TSFKGRPKPPKTLKH	43.5

Molecular target: CaBem1-D1
Experiment: as above
How it was run: as §1

Binder	SPOT peptide array binding signal intensity
TSFKGRPKPPKTLKH	≤ 0

Molecular target: CaBzz1-D1
Experiment: as above
How it was run: as §1

Binder	SPOT peptide array binding signal intensity
TSFKGRPKPPKTLKH	80.5

Molecular target: CaBzz1-D2
Experiment: as above
How it was run: as §1

Binder	SPOT peptide array binding signal intensity
TSFKGRPKPPKTLKH	67.8

Molecular target: CaCyk3
Experiment: as above
How it was run: as §1

Binder	SPOT peptide array binding signal intensity
TSFKGRPKPPKTLKH	3

Molecular target: CaFus1
Experiment: as above
How it was run: as §1

Binder	SPOT peptide array binding signal intensity
TSFKGRPKPPKTLKH	44.5

Molecular target: CaHof1
Experiment: as above
How it was run: as §1

Binder	SPOT peptide array binding signal intensity
TSFKGRPKPPKTLKH	2.75

Molecular target: CaHse1
Experiment: as above
How it was run: as §1

Binder	SPOT peptide array binding signal intensity
TSFKGRPKPPKTLKH	2.75

Molecular target: CaLsb1
Experiment: as above
How it was run: as §1

Binder	SPOT peptide array binding signal intensity
TSFKGRPKPPKTLKH	≤ 0

Molecular target: CaLsb4
Experiment: as above
How it was run: as §1

Binder	SPOT peptide array binding signal intensity
TSFKGRPKPPKTLKH	≤ 0

Molecular target: CaMyo5
Experiment: as above
How it was run: as §1

Binder	SPOT peptide array binding signal intensity
TSFKGRPKPPKTLKH	2.5

Molecular target: CaNbp2
Experiment: as above
How it was run: as §1

Binder	SPOT peptide array binding signal intensity
TSFKGRPKPPKTLKH	12

Molecular target: CaRvs167
Experiment: as above
How it was run: as §1

Binder	SPOT peptide array binding signal intensity
TSFKGRPKPPKTLKH	0.833

Molecular target: CaRvs167-3
Experiment: as above
How it was run: as §1

Binder	SPOT peptide array binding signal intensity
TSFKGRPKPPKTLKH	1.5

Molecular target: CaSho1
Experiment: as above
How it was run: as §1

Binder	SPOT peptide array binding signal intensity
TSFKGRPKPPKTLKH	0.5

Molecular target: CaSla1-D1-D2
Experiment: as above
How it was run: as §1

Binder	SPOT peptide array binding signal intensity
TSFKGRPKPPKTLKH	196

Molecular target: CaSla1-D3
Experiment: as above
How it was run: as §1

Binder	SPOT peptide array binding signal intensity
TSFKGRPKPPKTLKH	≤ 0

Molecular target: ScAbp1
Experiment: as above
How it was run: as §1

Binder	SPOT peptide array binding signal intensity
TSFKGRPKPPKTLKH	556

Molecular target: ScBbc1
Experiment: as above
How it was run: as §1

Binder	SPOT peptide array binding signal intensity
TSFKGRPKPPKTLKH	≤ 0

Molecular target: ScBem1-D1
Experiment: as above
How it was run: as §1

Binder	SPOT peptide array binding signal intensity
TSFKGRPKPPKTLKH	6.5

Molecular target: ScBzz1-D1
Experiment: as above
How it was run: as §1

Binder	SPOT peptide array binding signal intensity
TSFKGRPKPPKTLKH	26

Molecular target: ScBzz1-D2
Experiment: as above
How it was run: as §1

Binder	SPOT peptide array binding signal intensity
TSFKGRPKPPKTLKH	18

Molecular target: ScCyk3
Experiment: as above
How it was run: as §1

Binder	SPOT peptide array binding signal intensity
TSFKGRPKPPKTLKH	≤ 0

Molecular target: ScFus1
Experiment: as above
How it was run: as §1

Binder	SPOT peptide array binding signal intensity
TSFKGRPKPPKTLKH	≤ 0

Molecular target: ScHof1
Experiment: as above
How it was run: as §1

Binder	SPOT peptide array binding signal intensity
TSFKGRPKPPKTLKH	8.5

Molecular target: ScHse1
Experiment: as above
How it was run: as §1

Binder	SPOT peptide array binding signal intensity
TSFKGRPKPPKTLKH	542

Molecular target: ScLsb1
Experiment: as above
How it was run: as §1

Binder	SPOT peptide array binding signal intensity
TSFKGRPKPPKTLKH	4.75

Molecular target: ScLsb2
Experiment: as above
How it was run: as §1

Binder	SPOT peptide array binding signal intensity
TSFKGRPKPPKTLKH	≤ 0

Molecular target: ScLsb3
Experiment: as above
How it was run: as §1

Binder	SPOT peptide array binding signal intensity
TSFKGRPKPPKTLKH	≤ 0

Molecular target: ScLsb4
Experiment: as above
How it was run: as §1

Binder	SPOT peptide array binding signal intensity
TSFKGRPKPPKTLKH	≤ 0

Molecular target: ScMyo3
Experiment: as above
How it was run: as §1

Binder	SPOT peptide array binding signal intensity
TSFKGRPKPPKTLKH	3

Molecular target: ScMyo5
Experiment: as above
How it was run: as §1

Binder	SPOT peptide array binding signal intensity
TSFKGRPKPPKTLKH	≤ 0

Molecular target: ScNbp2
Experiment: as above
How it was run: as §1

Binder	SPOT peptide array binding signal intensity
TSFKGRPKPPKTLKH	7

Molecular target: ScPex13
Experiment: as above
How it was run: as §1

Binder	SPOT peptide array binding signal intensity
TSFKGRPKPPKTLKH	1.5

Molecular target: ScRvs167
Experiment: as above
How it was run: as §1

Binder	SPOT peptide array binding signal intensity
TSFKGRPKPPKTLKH	≤ 0

Molecular target: ScSho1
Experiment: as above
How it was run: as §1

Binder	SPOT peptide array binding signal intensity
TSFKGRPKPPKTLKH	71

Molecular target: ScSla1-D1-D2
Experiment: as above
How it was run: as §1

Binder	SPOT peptide array binding signal intensity
TSFKGRPKPPKTLKH	63.5

Molecular target: ScSla1-D3
Experiment: as above
How it was run: as §1

Binder	SPOT peptide array binding signal intensity
TSFKGRPKPPKTLKH	7

Molecular target: SpAbp1-D1
Experiment: as above
How it was run: as §1

Binder	SPOT peptide array binding signal intensity
TSFKGRPKPPKTLKH	174

Molecular target: SpBbc1
Experiment: as above
How it was run: as §1

Binder	SPOT peptide array binding signal intensity
TSFKGRPKPPKTLKH	0.5

Molecular target: SpBzz1-D1
Experiment: as above
How it was run: as §1

Binder	SPOT peptide array binding signal intensity
TSFKGRPKPPKTLKH	207

Molecular target: SpBzz1-D2
Experiment: as above
How it was run: as §1

Binder	SPOT peptide array binding signal intensity
TSFKGRPKPPKTLKH	≤ 0

Molecular target: SpCyk3
Experiment: as above
How it was run: as §1

Binder	SPOT peptide array binding signal intensity
TSFKGRPKPPKTLKH	≤ 0

Molecular target: SpHof1
Experiment: as above
How it was run: as §1

Binder	SPOT peptide array binding signal intensity
TSFKGRPKPPKTLKH	27

Molecular target: SpHof1-2
Experiment: as above
How it was run: as §1

Binder	SPOT peptide array binding signal intensity
TSFKGRPKPPKTLKH	≤ 0

Molecular target: SpHof1-3
Experiment: as above
How it was run: as §1

Binder	SPOT peptide array binding signal intensity
TSFKGRPKPPKTLKH	183

Molecular target: SpHse1
Experiment: as above
How it was run: as §1

Binder	SPOT peptide array binding signal intensity
TSFKGRPKPPKTLKH	79

Molecular target: SpLsb1
Experiment: as above
How it was run: as §1

Binder	SPOT peptide array binding signal intensity
TSFKGRPKPPKTLKH	2.5

Molecular target: SpLsb4
Experiment: as above
How it was run: as §1

Binder	SPOT peptide array binding signal intensity
TSFKGRPKPPKTLKH	12.5

Molecular target: SpMyo1
Experiment: as above
How it was run: as §1

Binder	SPOT peptide array binding signal intensity
TSFKGRPKPPKTLKH	≤ 0

Molecular target: SpNbp2
Experiment: as above
How it was run: as §1

Binder	SPOT peptide array binding signal intensity
TSFKGRPKPPKTLKH	22

Molecular target: SpPex13
Experiment: as above
How it was run: as §1

Binder	SPOT peptide array binding signal intensity
TSFKGRPKPPKTLKH	≤ 0

Molecular target: SpRvs167
Experiment: as above
How it was run: as §1

Binder	SPOT peptide array binding signal intensity
TSFKGRPKPPKTLKH	2

Molecular target: SpSla1-D1-D2
Experiment: as above
How it was run: as §1

Binder	SPOT peptide array binding signal intensity
TSFKGRPKPPKTLKH	3

Molecular target: SpSla1-D3
Experiment: as above
How it was run: as §1

Binder	SPOT peptide array binding signal intensity
TSFKGRPKPPKTLKH	2
